From paper PMC4336329 (PLoS ONE, 2015) come the findings set out here.

Among all 310,000 compounds or so, about 14,000 (4.5%) showed an effect of 50% or more. The effect is printed as a negative number. This is one part of a sample in which strong results are shown more often than they occur.
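Further: peak tail current of the secondary pulse compared with the same well before compound.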

For this assay, the target named is human ether-à-go-go-related gene (hERG) potassium channel (human, UniProt Q12809). Kind of assay: primary screen, population patch clamp on CHO cells stably expressing hERG; higher = less effect of the substance.
Sequence of human ether-à-go-go-related gene (hERG) potassium channel (Q12809 whole entry, looked up): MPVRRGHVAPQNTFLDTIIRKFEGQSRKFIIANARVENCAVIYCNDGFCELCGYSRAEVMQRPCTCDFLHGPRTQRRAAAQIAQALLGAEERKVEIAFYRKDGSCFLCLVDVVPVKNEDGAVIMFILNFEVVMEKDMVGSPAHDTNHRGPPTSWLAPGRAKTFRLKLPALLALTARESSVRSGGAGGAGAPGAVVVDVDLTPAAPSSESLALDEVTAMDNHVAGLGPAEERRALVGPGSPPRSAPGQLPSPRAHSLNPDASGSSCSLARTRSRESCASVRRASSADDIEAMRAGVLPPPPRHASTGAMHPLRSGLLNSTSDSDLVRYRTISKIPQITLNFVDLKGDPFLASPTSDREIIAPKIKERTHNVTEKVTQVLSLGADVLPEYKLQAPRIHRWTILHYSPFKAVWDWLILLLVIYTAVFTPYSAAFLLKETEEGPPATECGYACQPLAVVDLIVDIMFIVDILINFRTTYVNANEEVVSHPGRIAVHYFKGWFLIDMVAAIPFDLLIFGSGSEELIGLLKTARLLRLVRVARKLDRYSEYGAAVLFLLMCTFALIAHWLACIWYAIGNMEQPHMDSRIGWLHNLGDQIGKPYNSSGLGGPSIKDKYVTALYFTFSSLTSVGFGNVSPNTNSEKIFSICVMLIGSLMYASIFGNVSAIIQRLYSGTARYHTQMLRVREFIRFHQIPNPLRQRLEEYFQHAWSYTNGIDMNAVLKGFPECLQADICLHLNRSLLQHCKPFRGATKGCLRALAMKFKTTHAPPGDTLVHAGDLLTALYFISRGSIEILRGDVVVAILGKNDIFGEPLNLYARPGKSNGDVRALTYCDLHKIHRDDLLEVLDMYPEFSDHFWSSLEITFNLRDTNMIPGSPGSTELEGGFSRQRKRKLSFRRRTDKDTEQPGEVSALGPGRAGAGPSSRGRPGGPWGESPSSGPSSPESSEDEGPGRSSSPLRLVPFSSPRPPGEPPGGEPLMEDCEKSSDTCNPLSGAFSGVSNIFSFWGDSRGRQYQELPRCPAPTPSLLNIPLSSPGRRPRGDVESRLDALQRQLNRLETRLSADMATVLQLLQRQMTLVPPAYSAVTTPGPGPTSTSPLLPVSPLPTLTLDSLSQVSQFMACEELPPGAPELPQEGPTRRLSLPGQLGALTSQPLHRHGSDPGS
Turning to `O=C(NCc1cc([N+](=O)[O-])ccc1O)c1cccc(NS(=O)(=O)c2ccccc2)c1`, the “hERG current change (%, negative = inhibition) at 10uM” value turned out to be 18.3%. For `CC(C)C(NC(=O)c1ccc(F)cc1)C(=O)Nc1cccnc1` (stereo not drawn) the value was 0.585%; for `COc1ccc(C2=CC(=O)C[C@H](c3ccc(Cl)cc3)C2)cn1`, -12.4%; for `COc1cc(C(=O)NCCCn2ccnc2)cc(OC)c1OC.Cl`, 20.6%. For `Cc1ccc(-c2nc(CSc3nc4ccccc4c(=O)n3C)cs2)cc1` the value was 9.52%; for `OCCC1CN(Cc2cnc(-c3ccccc3)s2)CCN1Cc1ccccc1` (stereo not drawn), -57.5%; for `O=C(c1ccc(C(F)(F)F)cc1)c1c[nH]c(C(=O)NCCCn2ccnc2)c1`, -70.4%. To `COc1ccc(OCC(O)CN2CCCCCC2)cc1` (stereo not drawn) belongs 9.18%; to `COc1ccc(NC(=O)C2CCCN2C(=O)NC2CCCCC2)cc1` (stereo not drawn), -2.82%; to `COc1cc(CNC(C)(C)CO)cc(Br)c1OCc1ccc(Cl)cc1.Cl`, -45.7%. As for `Cc1ccc(CN2CCN(C/C(Cl)=C/c3ccccc3)CC2CCO)o1` (stereo not drawn), the “hERG current change (%, negative = inhibition) at 10uM” value is on record as -45.2%. Consider `O=C(NN1CC(=O)N(c2cc(Cl)cc(Cl)c2)CC1=O)c1sccc1Cl`, for which the “hERG current change (%, negative = inhibition) at 10uM” value amounted to -0.682%. For `COc1ccc(NS(=O)(=O)c2cccc(Cl)c2)cc1S(=O)(=O)N1CCCCC1` the value was 7.81%; for `O=C(Nc1cccc(-c2nnc(-c3ccccc3)o2)c1)C1CCCO1` (stereo not drawn), -66.5%; for `Cc1cccc(C(=O)N/C(=C\c2ccco2)C(=O)N2CCCC2)c1`, -18.6%. For `CN=C1S/C(=C\c2cn(CC(=O)OC)c3ccccc23)C(=O)N1C` the value was 7.11%.

Consider `CN(C)c1nc2c(N)ncnc2n1[C@H]1O[C@@H](CO)[C@H](O)[C@@H]1O`, for which the “hERG current change (%, negative = inhibition) at 10uM” value is 7.28%. For the molecule `CC(C)(C)C1CCC(OCC(O)CN2CCN(c3ccccc3)CC2)CC1.Cl` (stereo not drawn), the “hERG current change (%, negative = inhibition) at 10uM” value was 1.42%. For `COC(=O)c1ccc(NC(=S)N(Cc2cccnc2)Cc2ccco2)cc1` the value was -29.1%. To `CC(C)(C)OC(=O)N1C[C@H](O)C[C@H]1C(=O)OCC(=O)c1ccc([N+](=O)[O-])cc1` belongs -63.4%; to `Cc1[nH]n(-c2ccccc2)c(=O)c1C=NCC1CCCO1` (stereo not drawn), 13.8%; to `O=C(CNC(=O)OCc1ccccc1)Nc1ccc(Br)cc1C(=O)c1ccccc1Cl`, -40.5%. To `CC1CCN(S(=O)(=O)c2ccc(Oc3ccc([N+](=O)[O-])cc3)cc2)CC1` belongs -21.7%; to `O=C(NC(=S)Nc1ccc(CN2CCOCC2)cc1)c1cccc([N+](=O)[O-])c1`, 10.7%; to `OCC[C@H]1C[C@H](O)[C@@H](O)[C@@]2(OCc3ccccc32)O1`, 8.35%. As for `Cc1cccc(-c2n[nH]c(=S)n2Cc2ccccc2)c1`, the “hERG current change (%, negative = inhibition) at 10uM” value was -2.87%. For the molecule `CCN(CC(=O)Nc1ccccc1C(F)(F)F)C(=O)CCc1nc2ccccc2c(=O)[nH]1`, the “hERG current change (%, negative = inhibition) at 10uM” value was 12.5%. To `CCN(CC(=O)Nc1c(F)cccc1F)C(=O)c1ccc(N2C(=O)c3ccccc3C2=O)cc1` belongs 1.38%; to `CC(=O)Nc1ccc(C(=O)NNC(=O)c2ccccc2-n2cccc2)cc1`, 6.54%; to `COCC(C)N=C1NN=C(c2cccs2)C(CC(=O)O)S1` (stereo not drawn), 20%. To `Cc1cc(=O)oc2cc(OCC(O)CN3CCN(c4ccccc4)CC3)ccc12.Cl` (stereo not drawn) belongs -47.4%; to `O=C(Nc1ccccc1N1CCN(c2ccccc2)CC1)c1cccc(F)c1`, -8.05%; to `Cc1cc(C)n2c(Br)c(CSc3nc4ccccc4s3)nc2n1`, -76.7%. To `CN1CCN(c2cn[nH]c(=O)c2Cl)CC1` belongs 15.4%; to `CCOC(=O)C1(Cc2ccc(OC)cc2)CCN(C(=O)CCN2CCCC2=O)CC1`, -3.22%; to `Cc1cc(C)c(C(=O)CSc2n[nH]c(=O)n2C2CC2)cc1C`, -9.54%. Take `CCN(CC)CCn1c2ccc(Cl)cc2c2nc(C)sc21.Cl`: the “hERG current change (%, negative = inhibition) at 10uM” value was -68.2%. For `CC(=O)c1cccc(NC(=O)CSc2nc(=O)n(CCCN3CCOCC3)c3c2CCC3)c1` the value was -29.1%; for `CC(=O)N1CCC2(CC1)C/C(=N\NC(=S)Nc1ccccc1C)c1cc(O)ccc1O2`, -61.1%. Regarding `Cc1ccccc1C(=O)Nc1ccc(C(=O)N/N=C/c2ccc(O)c(Br)c2)cc1`, the “hERG current change (%, negative = inhibition) at 10uM” value is given as -2.99%. To `Cl.OCCNCc1c(OCc2ccc(Cl)cc2)ccc2ccccc12` belongs -77.4%; to `COC(=O)c1c(NC(=O)c2cccnc2Cl)sc(C(=O)N(C)C)c1C`, -6.44%; to `COc1cccc(CN(C(=O)c2cccc(OC)c2)C2CCS(=O)(=O)C2)c1` (stereo not drawn), -7.02%. To `O=C(NCc1ccco1)/C(=C\C=C\c1ccccc1)NC(=O)c1ccccc1Br` belongs -70.5%; to `CCOC(=O)N1CCC(NC(=O)c2cc3c(=O)[nH]c4ccccc4c3n2C)CC1`, -3.23%.
